Here are results for 86 sequences from the supplement of paper PMC12636033.

± gives the standard deviation of the averaged measurements. In all, about 33,000 sequences were measured (“E-score (rank enrichment, -0.5 to 0.5)”: median about -0.0043, highest 2% from about 0.24 on). The list comes from a sample in which the highest values are over-represented; it also holds similar and randomly drawn sequences.

The assay has as its system 2Sp-muMax20 (muMax20 with two 2,6-bis(methyl)pyridine Cys staples). The assay is described as follows: PBM 8-mer E-score (E-score (rank enrichment, -0.5 to 0.5)); higher = stronger preferential binding. As to the method:
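Protein binding microarray (universal PBM chip covering all 10-mers in fixed probe flanks) with chemically synthesized human Max(13-93) bHLH-LZ analogs (not full-length Max) bearing noncanonical residues (hArg, Tha, Aib, Nle at 65) and aromatic Cys staples. Read-out per 8-mer (and its reverse complement): E-score (rank-based enrichment, -0.5 to 0.5) and Z-score of median probe intensity.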
As to TCATTTCA, the “PBM 8-mer E-score” value was 0.171 ± 0.068.

For CAAATGTA, the “PBM 8-mer E-score” value came to 0.188 ± 0.012.

In the case of AATTTATC, the “PBM 8-mer E-score” value was 0.105 ± 0.038.

As for CCGTCGGC, the “PBM 8-mer E-score” value is -0.232 ± 0.016.

With AAAACATT, the “PBM 8-mer E-score” value was 0.0666 ± 0.088.

ACTGGCTC: the “PBM 8-mer E-score” value stood at -0.126 ± 0.031.

With GTTGTATA, the “PBM 8-mer E-score” value is 0.167 ± 0.024.

On to CATGGCTC, for which the “PBM 8-mer E-score” value was 0.0571 ± 0.018.

For GGCTTGTA, the “PBM 8-mer E-score” value is 0.22 ± 0.043.

ACGCACAT: the “PBM 8-mer E-score” value came to 0.24 ± 0.091.

Regarding AGTTGGTC, the “PBM 8-mer E-score” value was -0.13 ± 0.083.

On to GGTAATTA, for which the “PBM 8-mer E-score” value stood at 0.147 ± 0.011.

For AGACCCCA, the “PBM 8-mer E-score” value was found to be 0.284 ± 0.052.

GACCCGCC: the “PBM 8-mer E-score” value was 0.106 ± 0.0061.

TATGGGGA: the “PBM 8-mer E-score” value was 0.283 ± 0.028.

Turning to ACATAGCG, the “PBM 8-mer E-score” value is 0.00456 ± 0.11.

In the case of ACGTGTCT, the “PBM 8-mer E-score” value was 0.26 ± 0.046.

AGTCGGGC: the “PBM 8-mer E-score” value is -0.144 ± 0.022.

With GTCAAATA, the “PBM 8-mer E-score” value stood at 0.163 ± 0.093.

On to AGAGCCAA, for which the “PBM 8-mer E-score” value worked out at 0.00188 ± 0.0012.

As to AAATATTC, the “PBM 8-mer E-score” value is 0.249 ± 0.043.

Take GTCGCGAC: the “PBM 8-mer E-score” value is 0.314 ± 0.014.

As to GTATCTCA, the “PBM 8-mer E-score” value is 0.17 ± 0.075.

CTGTAATA: the “PBM 8-mer E-score” value is 0.134 ± 0.074.

Take AAATAGCC: the “PBM 8-mer E-score” value is 0.155 ± 0.026.

As to AAACATGA, the “PBM 8-mer E-score” value worked out at 0.0601 ± 0.067.

Regarding AACCGGAA, the “PBM 8-mer E-score” value is -0.0983 ± 0.0079.

Regarding CGACAATA, the “PBM 8-mer E-score” value is 0.0335 ± 0.093.

On to CCAGCTTA, for which the “PBM 8-mer E-score” value was -0.129 ± 0.07.

In the case of TCCCATAA, the “PBM 8-mer E-score” value was 0.0959 ± 0.053.

For the sequence GTCCACCA, the “PBM 8-mer E-score” value came to -0.0165 ± 0.0032.

On to AATCATGT, for which the “PBM 8-mer E-score” value was determined as 0.239 ± 0.04.

For CTTGTACA, the “PBM 8-mer E-score” value is 0.192 ± 0.026.

On to CGCCCCAA, for which the “PBM 8-mer E-score” value was determined as 0.3051 ± 0.0025.

For CACATGTC, the “PBM 8-mer E-score” value was 0.0937 ± 0.018.

For the sequence ATTAATTC, the “PBM 8-mer E-score” value was 0.229 ± 0.026.

With CATGGGCG, the “PBM 8-mer E-score” value is -0.0275 ± 0.017.

For AGGTGCGC, the “PBM 8-mer E-score” value was -0.139 ± 0.056.

Take AGAGCCCG: the “PBM 8-mer E-score” value worked out at -0.276 ± 0.012.

Take ATTGTACC: the “PBM 8-mer E-score” value was determined as 0.0323 ± 0.019.

In the case of CAGCCCCA, the “PBM 8-mer E-score” value was 0.196 ± 0.033.

In the case of ATGTGTTA, the “PBM 8-mer E-score” value came out at 0.197 ± 0.14.

ATTGCAAC: the “PBM 8-mer E-score” value was found to be 0.0277 ± 0.07.

Turning to ATCAATTC, the “PBM 8-mer E-score” value is 0.159 ± 0.024.

Consider ACATAATC, for which the “PBM 8-mer E-score” value is 0.109 ± 0.04.

For ATACTAGC, the “PBM 8-mer E-score” value is 0.117 ± 0.075.

As to TATCGATA, the “PBM 8-mer E-score” value amounted to 0.28 ± 0.0074.

On to ATGGGCAG, for which the “PBM 8-mer E-score” value is 0.0154 ± 0.02.

For the sequence AGATAAAC, the “PBM 8-mer E-score” value stood at 0.00083 ± 0.061.

ACTTTATA: the “PBM 8-mer E-score” value stood at 0.192 ± 0.053.

Take CGGCGGCA: the “PBM 8-mer E-score” value worked out at -0.192 ± 0.016.

As for CTCATGAA, the “PBM 8-mer E-score” value came to 0.0567 ± 0.055.

As for CGTATACG, the “PBM 8-mer E-score” value is 0.279 ± 0.086.

As for ACGCTTTC, the “PBM 8-mer E-score” value was -0.00481 ± 0.013.

Consider TGCCCCCA, for which the “PBM 8-mer E-score” value amounted to -0.0389 ± 0.018.

CTATATAA: the “PBM 8-mer E-score” value is 0.157 ± 0.081.

For ATGTAATA, the “PBM 8-mer E-score” value turned out to be 0.278 ± 0.0077.

Take AATAAAAA: the “PBM 8-mer E-score” value was 0.258 ± 0.0034.

Regarding GATAGGGC, the “PBM 8-mer E-score” value came out at 0.081 ± 0.019.

ATTACTTG: the “PBM 8-mer E-score” value was 0.18 ± 0.017.

On to TCACCCAA, for which the “PBM 8-mer E-score” value was 0.143 ± 0.0019.

Regarding CAATATTC, the “PBM 8-mer E-score” value is 0.0714 ± 0.068.

In the case of ACGCCCCC, the “PBM 8-mer E-score” value was -0.168 ± 0.036.

On to ACATATAA, for which the “PBM 8-mer E-score” value is 0.333 ± 0.0052.

Consider GATGCCGA, for which the “PBM 8-mer E-score” value is -0.0813 ± 0.081.

ATATACTC: the “PBM 8-mer E-score” value worked out at 0.0166 ± 0.11.

In the case of CCGCCCCC, the “PBM 8-mer E-score” value turned out to be -0.261 ± 0.11.

Consider ACAATACA, for which the “PBM 8-mer E-score” value amounted to 0.0638 ± 0.061.

Take TTAATTAA: the “PBM 8-mer E-score” value turned out to be 0.303 ± 0.081.

As to CAAATTTC, the “PBM 8-mer E-score” value was 0.236 ± 0.031.

Turning to CATATAAC, the “PBM 8-mer E-score” value was 0.228 ± 0.076.

Turning to CGTTTATC, the “PBM 8-mer E-score” value came out at -0.0397 ± 0.011.

Take GTATATGA: the “PBM 8-mer E-score” value turned out to be 0.0252 ± 0.077.

As for AAGGTCAT, the “PBM 8-mer E-score” value is -0.149 ± 0.0067.

As to AATAGTCA, the “PBM 8-mer E-score” value is 0.109 ± 0.0063.

In the case of ACACCATG, the “PBM 8-mer E-score” value came out at 0.0073 ± 0.025.

With ACTCCCCT, the “PBM 8-mer E-score” value was 0.182 ± 0.027.

As to GTCTCGTA, the “PBM 8-mer E-score” value is -0.016 ± 0.023.

Consider AACGTGTA, for which the “PBM 8-mer E-score” value stood at 0.0544 ± 0.12.

As to GACCCTTA, the “PBM 8-mer E-score” value was -0.0689 ± 0.0029.

On to TAAATTGA, for which the “PBM 8-mer E-score” value is 0.123 ± 0.068.

For CATGCAAG, the “PBM 8-mer E-score” value amounted to 0.103 ± 0.05.

Regarding AAATCGTG, the “PBM 8-mer E-score” value turned out to be 0.0374 ± 0.006.

With CCATGTAC, the “PBM 8-mer E-score” value worked out at -0.0575 ± 0.098.

Regarding ATTATAAG, the “PBM 8-mer E-score” value is 0.28 ± 0.0046.

For CATATAGG, the “PBM 8-mer E-score” value came to 0.145 ± 0.0097.
